What is called inhibition is the drop in the measured response relative to a control, in per cent.

The target of the assay is Solute carrier family 2, facilitated glucose transporter member 1 (Homo sapiens) (UniProt P11166). Nature of the assay: ST_JUDE_LEISH: Cytotoxicity at 2uM final concentration against transgenic Leishmania Mexicana promastigotes LmGLUT1 that are glucose transport deficient and complemented with the human glucose transporter GLUT1. Activity is measured by DNA content using SYBR green in vitro. In kind it is functional.
Sequence of Solute carrier family 2, facilitated glucose transporter member 1 (Homo sapiens) (P11166 whole entry): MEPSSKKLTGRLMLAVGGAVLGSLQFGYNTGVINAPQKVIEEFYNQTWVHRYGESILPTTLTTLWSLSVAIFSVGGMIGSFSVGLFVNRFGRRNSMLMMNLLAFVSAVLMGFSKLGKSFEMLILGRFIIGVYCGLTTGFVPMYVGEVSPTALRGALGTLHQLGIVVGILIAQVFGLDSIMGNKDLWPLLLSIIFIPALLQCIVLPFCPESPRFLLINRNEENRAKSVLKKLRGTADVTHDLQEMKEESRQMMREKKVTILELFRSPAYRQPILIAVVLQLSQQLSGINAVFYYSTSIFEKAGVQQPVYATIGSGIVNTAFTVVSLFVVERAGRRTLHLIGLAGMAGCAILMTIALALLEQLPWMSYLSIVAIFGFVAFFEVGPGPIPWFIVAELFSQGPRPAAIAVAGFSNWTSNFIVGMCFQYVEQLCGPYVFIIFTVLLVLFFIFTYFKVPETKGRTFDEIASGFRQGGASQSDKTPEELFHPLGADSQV
For the compound `COc1ccc(NC(=O)/C=C/c2ccccc2Cl)cc1OCCN1CCC(N(C)C)CC1`, the inhibition was found to be 2.23%.

On to `CCN1CCC(N(Cc2ccc(-c3ccc(C(F)(F)F)cc3)cc2)C(=O)Cn2c(CCc3cccc(F)c3F)cc(=O)c3ccc(OCc4ccccc4)cc32)CC1`, for which the inhibition is 3.79%.

Turning to `COc1cc2c(cc1S(=O)(=O)c1ccc(NC(=O)c3cccc(C(F)(F)F)c3)cc1)CCN(C)CC2`, the inhibition worked out at 1.16%.

As for `COc1cc(OC)cc(-c2nn(-c3ccc([N+](=O)[O-])cc3C#N)c(=S)n2CC2CCCO2)c1` (centres undefined), the inhibition stood at 2.04%.

`CCN(CC)CCN(CCN(CC)CC)c1ccc(-c2nc3cc(Cl)c(Cl)cc3[nH]2)cc1`: the inhibition is 15.8%.

As to `CCC(=O)N(c1ccccc1)C1CCN(CCCC(NC(=O)c2cc(C(F)(F)F)cc(C(F)(F)F)c2)c2ccc(Cl)c(Cl)c2)CC1` (centres undefined), the inhibition came out at 8.75%.

Turning to `Cc1cc(N2CCCCC2)nc2ccc(NC(=O)c3cncc(Br)c3)cc12`, the inhibition was 10.7%.

For the compound `COc1cccc(OC2CCN(C(=O)c3ccc(-c4ccc(N5CCCC5=O)cc4C)cc3)CC2)c1`, the inhibition turned out to be 1.4%.

Take `Cc1nc(-c2cccc(Nc3ccnc4cc(-c5nccs5)ccc34)c2)no1`: the inhibition amounted to 2.59%.

With `O=C1COC2(CN1C1CCN(Cc3ccc(O)cc3Cl)C1)c1ccccc1-c1ccccc12` (centres undefined), the inhibition is 2.42%.

As to `Cc1ccc2nc(C)cc(N/N=C/c3ccc([N+](=O)[O-])cc3)c2c1`, the inhibition was 104%.

Consider `c1ccc(-c2nnc(-c3ccccn3)nc2NC2CCCCC2)cc1`, for which the inhibition was 80%.

Turning to `COc1cc2c(cc1S(=O)(=O)c1ccc(COc3ccc(C(F)(F)F)cc3)cc1)CNCC2`, the inhibition was -1.59%.

For the compound `Cc1ccc(NC(=O)c2cc([N+](=O)[O-])ccc2NCc2cccnc2)cc1Cl`, the inhibition came to 1.5%.

The values above are taken from ChEMBL document CHEMBL3433997, “St. Jude Leishmania screening dataset” (2016).
